Source: PubChem BioAssay (EPA / NIEHS)
“And” between values parts separate entries of the source, which are not always exact repeats. Identical values can stand only once. Records with an inconclusive call do not appear. Where a structure was tested more than once in an assay, its records may differ in their call. The source made the active and inactive calls. Rule for the calls: active = hit-call score of the fitted dose curve at least 0.9, where 1 is the maximum; inconclusive = response in the unintended direction; inactive = score below 0.9.

Experiment: TOX21_p53_BLA_p4_viability: Viability Assessment in the Tox21 HCT-116 p53 Agonism Beta-lactamase Assay, Phase 4 (AID 2283597);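 note: hits lower the luminescence signal meaning cytotoxicity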
Text: TOX21_p53_BLA_p4 is a cell-based, single-readout assay that uses HCT116, a human intestinal cell line, […] in a 1536-well plate.TOX21_p53_BLA_p4_viability is an assay readout measuring cellular ATP content and detected with CellTiter-Glo Luciferase-coupled ATP quantitation.TOX21_p53_BLA_p4_viability used a type of viability reporter where loss-of-signal activity can be used to understand changes in the cell viability. Furthermore, this assay endpoint can be referred to as a secondary readout, because this assay has produced multiple assay endpoints where this one serves a viability function. To generalize the intended target to other relatable targets, this assay endpoint is annotated to the cell cycle intended target family, where the subfamily is cytotoxicity.
Thawing Method: Place 14 mL of pre-warmed thaw medium into a 15 mL of conical tub. Remove the vial of cells to be thawed from liquid nitrogen and thaw rapidly by placing at 37C in a water bath with gentle agitation for 1-2 minutes. Decontaminate the vial by wiping with 70% ethanol before opening in a biological safety cabinet. Transfer the vial contents drop-wise into 14 mL of thaw medium in a sterile 15-mL conical tub. Centrifuge cells at 900 rpm for 4 minutes and resuspend in thaw medium. Transfer contents to the T75 tissue culture flask containing Thaw Medium and place flask in a humidified 37C/5% CO2 incubator. Switch to growth medium at first passage.Propagation Method: Aspirate medium, rinse once in DPBS, add 0.25% Trypsin/EDTA and swirl to coat the cell evenly. Add an equal volume of Growth Medium to inactivate Trypsin after 2-3 minutes incubation at 37C. Centrifuge cells at 900 rpm for 4 minutes and resuspend in growth medium. Cell should be passage or fed at least twice a week.Assay Protocol: Harvest cells from culture in growth medium and resuspend in assay medium. 2.2 Dispense 4000 cells/5 uL/well into 1536-well black/clear bottom plates using a Multidrop dispenser. After the cells were incubated at 37C for 5 hours, 23 nL of compounds dissolved in DMSO were transferred to the assay plate by a PinTool resulting in a 217-fold dilution. Incubate the plates for 16 hours at 37C, 5% CO2. Add 1 uL of 6X LiveBLAzer FRET B/G (CCF4-AM) Substrate Mixture to each well using a BioRAPTR dispenser and incubate the plates at room temperature for 2 hours. Measure fluorescence intensity at 460 and 530 nm emission and 405 nm excitation by an Envision detector. Data is expressed as the ratio of 460nm/530nm emissions. Add 4 uL of Cell-titer Glo to each well using BioRAPTR and incubate the plates at room temperature for […]. For cell viability readout that measures cytotoxicity, 4 ul/well of CellTiter-Glo reagent was added into the assay plates using a Flying Reagent Dispenser. After 30 min incubation at room temperature, the luminescence intensity in the plates was measured using a ViewLux plate reader.
For `Clc1cnc(Oc2ccc(Oc3ncc(Cl)cc3Cl)cc2)c(Cl)c1`, the outcome was “inactive”. In the case of `CC(C)[C@@H](Nc1ccc(C(F)(F)F)cc1Cl)C(=O)OC(C#N)c1cccc(Oc2ccccc2)c1` (stereo not given in full), the outcome is reported as “inactive”. In the case of `O=C(NC(=O)c1c(F)cccc1F)Nc1cc(Cl)c(OC(F)(F)C(F)C(F)(F)F)cc1Cl` (stereo not given), the outcome is reported as “inactive”. In the case of `CCNc1nc(NCC)nc(SC)n1`, the outcome is reported as “inactive”. In the case of `CC(C)(c1ccccc1)c1cc(-n2nc3ccccc3n2)c(O)c(C(C)(C)c2ccccc2)c1`, the outcome is reported as “inactive”. For `CCCCCCCCCCCCCCC(Br)C(=O)O` (stereo not given), the outcome was “inactive”. For `C=CCN=C=S`, the outcome was “inactive”. With `Cc1cccc(N=Nc2ccc(N(C)C)cc2)c1` the outcome was “inactive”. For `C=CC(=O)[O][Sn]([CH2]CCC)([CH2]CCC)[CH2]CCC`, the AC50 was 1.56 µM (active). For `O=C(CCl)NCO`, the outcome was “inactive”. For `CC(=O)CN(CC(C)=O)N=O`, the outcome was “inactive”. In the case of `O=C(O)COc1ccc(Cl)cc1`, the outcome is reported as “inactive”. With `CC(C)[C@H](C(=O)OC(C#N)c1cccc(Oc2ccccc2)c1)c1ccc(OC(F)F)cc1` (stereo not given in full) the outcome was “inactive”. With `CCC(C)(C#N)N=NC(C)(C#N)CC` (stereo not given) the outcome was “inactive”. With `O=C(NC(=O)c1c(F)cccc1F)Nc1cc(Cl)c(F)c(Cl)c1F` the outcome was “inactive”. With `COC(=O)c1cc(Oc2ccc(Cl)cc2Cl)ccc1[N+](=O)[O-]` the outcome was “inactive”. For `O=C(Nc1ccc(Br)cc1)c1cc(Br)cc(Br)c1O`, the AC50 was 1.33 µM (active) and 417 nM (active) and 2.76 µM (active). For `CCCSP(=S)(OCC)Oc1ccc(SC)cc1` (stereo not given), the outcome was “inactive”. In the case of `C[CH2][Hg][S]c1ccccc1C(=O)O`, the AC50 is reported as 41.7 µM (active) and 5.78 µM (active). For `O=C(Cc1ccccc1)OCCc1ccccc1`, the outcome was “inactive”. With `O=NN1CCOCC1` the outcome was “inactive”. With `Cc1cc(C(F)(C(F)(F)F)C(F)(F)F)ccc1NC(=O)c1cccc(I)c1C(=O)NC(C)(C)CS(C)(=O)=O` the outcome was “inactive”. In the case of `CCCCOC(=O)COC(=O)c1ccccc1C(=O)OCCCC`, the outcome is reported as “inactive”. In the case of `O=C(CCl)Nc1ccccc1`, the outcome is reported as “inactive”. With `Cc1cc(SCc2sc(-c3ccc(C(F)(F)F)c(F)c3)nc2C)ccc1OCC(=O)O` the AC50 was 11.9 µM (active). With `CC(C)=CC1C(C(=O)OCc2cccc(Oc3ccccc3)c2)C1(C)C` (stereo not given) the outcome was “inactive”. For `CCCCS(=O)(=O)Cl`, the outcome was “inactive”. For `O=c1oc2ccccc2c(O)c1C(CC(O)c1ccc(-c2ccc(Br)cc2)cc1)c1ccccc1` (stereo not given), the AC50 was 10.4 µM (active) and the outcome was “inactive”. For `CCCCCCCCCCCCN(C)C`, the outcome was “inactive”. With `CCOP(=S)(OCC)OP(=S)(OCC)OCC` the outcome was “inactive”. In the case of `COC(=O)Nc1cccc(OC(=O)Nc2cccc(C)c2)c1`, the outcome is reported as “inactive”. In the case of `C=CC(=O)OCC(COC(=O)C=C)(COC(=O)C=C)COC(=O)C=C`, the AC50 is reported as 13.3 µM (active). For `CC(O)(CS(=O)(=O)c1ccc(F)cc1)C(=O)Nc1ccc(C#N)c(C(F)(F)F)c1` (stereo not given), the outcome was “inactive”. For `O=[N+]([O-])c1ccc(Cl)c([N+](=O)[O-])c1`, the AC50 was 71.9 µM (active) and 42.9 µM (active). In the case of `CCCCCCCCCCCCCl`, the outcome is reported as “inactive”. With `CN(C)c1ccc(N=O)cc1` the AC50 was 70.4 µM (active) and 69.5 µM (active). For `CCCCN(CCCCO)N=O`, the outcome was “inactive”. For `Nc1cccnc1`, the outcome was “inactive”. With `CC(C=O)Cc1ccc2c(c1)OCO2` (stereo not given) the outcome was “inactive”.
